# ChEMBL document CHEMBL3988442, “University of Dundee, Small-Polar-MMV Screening Library” (2021)
# For some of these results: Results with a measured potency or affinity are listed apart.
# Legend:
# Parameters in all cases: scale not given: direction of the effect not stated beside the values
# [1] = biological target: Protein translocase subunit SecA (Escherichia coli (strain K12)) (UniProt P10408); experiment: Assay to Identify E. coli SecA ATPase Inhibitors; assay type: functional; details: 30 µM
# [2] = biological target: T1, Ubiquitin-activating enzyme e1, putative (Leishmania donovani (strain BPK282A1)) (UniProt E9BSI1); experiment: Leishmania donovani Ubiquitin Activating Enzyme (LdE1); assay type: functional; details: 30 µM
# T1 sequence (whole entry): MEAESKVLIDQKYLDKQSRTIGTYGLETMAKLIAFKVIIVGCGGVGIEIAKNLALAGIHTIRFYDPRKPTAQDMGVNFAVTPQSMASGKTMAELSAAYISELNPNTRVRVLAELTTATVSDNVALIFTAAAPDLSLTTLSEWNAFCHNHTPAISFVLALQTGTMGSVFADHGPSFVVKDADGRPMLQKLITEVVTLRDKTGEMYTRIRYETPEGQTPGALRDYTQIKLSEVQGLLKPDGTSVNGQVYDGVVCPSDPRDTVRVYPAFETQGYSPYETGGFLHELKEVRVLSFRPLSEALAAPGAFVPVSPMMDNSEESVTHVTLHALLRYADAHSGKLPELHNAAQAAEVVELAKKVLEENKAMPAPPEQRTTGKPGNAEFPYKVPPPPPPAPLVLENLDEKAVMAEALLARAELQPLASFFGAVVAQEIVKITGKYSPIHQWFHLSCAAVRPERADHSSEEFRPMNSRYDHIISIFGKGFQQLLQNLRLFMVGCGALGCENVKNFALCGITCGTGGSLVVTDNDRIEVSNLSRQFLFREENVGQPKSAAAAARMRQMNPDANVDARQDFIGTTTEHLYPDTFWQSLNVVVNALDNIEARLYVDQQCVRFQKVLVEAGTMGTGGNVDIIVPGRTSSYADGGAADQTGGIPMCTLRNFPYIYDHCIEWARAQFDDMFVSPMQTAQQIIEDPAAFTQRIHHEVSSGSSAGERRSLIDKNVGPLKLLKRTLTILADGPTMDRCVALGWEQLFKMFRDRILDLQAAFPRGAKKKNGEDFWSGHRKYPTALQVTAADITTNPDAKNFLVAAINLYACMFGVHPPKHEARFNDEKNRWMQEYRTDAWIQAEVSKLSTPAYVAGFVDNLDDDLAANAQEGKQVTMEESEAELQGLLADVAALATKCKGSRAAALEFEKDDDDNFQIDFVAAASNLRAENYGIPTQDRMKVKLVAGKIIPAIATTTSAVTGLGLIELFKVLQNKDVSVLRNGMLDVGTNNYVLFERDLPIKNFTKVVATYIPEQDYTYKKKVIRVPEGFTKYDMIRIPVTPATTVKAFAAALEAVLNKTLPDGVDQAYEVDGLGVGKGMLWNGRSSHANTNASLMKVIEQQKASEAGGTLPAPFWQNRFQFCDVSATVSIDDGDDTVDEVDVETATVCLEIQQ
# [3] = biological target: AMP-activated protein kinase, AMPK (Homo sapiens) (UniProt P54646+O43741+P54619+Q9UGJ0+Q9Y478+Q13131+Q9UGI9); experiment: AMP-dependent Kinase enzyme assay. An in vitro enzyme assay that detects ADP turnover that is directly proportional to AMPK activity. This uses naive AMPK that is activated during the assay with MK-8722; assay type: functional; details: 30 µM
# [4] = biological target: Sialic acid-binding Ig-like lectin 9 (Homo sapiens) (UniProt Q9Y336); experiment: Hs-Siglec9 ALPHAscreen SOP 20170721; details: 10 µM
# Trypanosoma cruzi = experiment: Trypanosoma cruzi phosphomannomutase and mannose-1-phosphate guanylyltransferase assay; assay type: functional; details: 10 µM
# [5] = biological target: T2, Arginase-2, mitochondrial (Homo sapiens) (UniProt P78540); experiment: in vitro enzyme assay to detect the production of urea directly proportional to the activity of Arginase II; assay type: functional; details: 33.3 µM; note: in the data most compounds retested in dose-response had high values
# T2 sequence (whole entry): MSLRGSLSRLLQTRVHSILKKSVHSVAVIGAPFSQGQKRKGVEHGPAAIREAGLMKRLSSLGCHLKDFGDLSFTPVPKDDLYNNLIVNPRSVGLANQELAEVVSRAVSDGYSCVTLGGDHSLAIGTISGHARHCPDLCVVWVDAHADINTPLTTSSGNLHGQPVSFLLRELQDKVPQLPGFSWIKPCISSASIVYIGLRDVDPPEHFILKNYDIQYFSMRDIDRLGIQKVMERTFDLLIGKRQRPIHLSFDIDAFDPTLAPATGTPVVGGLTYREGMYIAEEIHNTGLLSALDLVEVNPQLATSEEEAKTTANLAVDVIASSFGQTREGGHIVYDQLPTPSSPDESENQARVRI
# [6] = biological target: T3, Proteasome subunit beta (Trypanosoma cruzi) (UniProt O96673); experiment: Trypanosoma cruzi proteasome chymotrypsin-like activity (TcProtChymo) assay.; note: in the data most compounds retested in dose-response had high values; assay type: functional; details: 9.37 µM
# T3 sequence (whole entry): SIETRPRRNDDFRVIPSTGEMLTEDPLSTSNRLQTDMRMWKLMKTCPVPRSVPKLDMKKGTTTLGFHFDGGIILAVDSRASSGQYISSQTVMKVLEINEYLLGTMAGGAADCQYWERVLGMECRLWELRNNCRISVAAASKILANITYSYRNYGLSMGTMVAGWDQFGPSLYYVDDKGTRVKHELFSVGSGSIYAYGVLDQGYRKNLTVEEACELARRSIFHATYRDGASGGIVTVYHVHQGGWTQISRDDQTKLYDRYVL
# Homo sapiens = organism: Homo sapiens; experiment: To identify inhibition of the IFN signalling (Jak-Stat) pathway via expression of an eGFP reporter gene under the control of an IFN-stimulated response element (ISRE) containing MxA promoter.; assay type: functional; details: 30 µM
# [7] = biological target: T4, Tyrosyl-tRNA synthetase, putative (Trypanosoma cruzi (strain CL Brener)) (UniProt Q4DSP6); experiment: Trypanosoma cruzi tyrosyl tRNA synthetase (TcYRS) _High Tyrosine SOP; assay type: functional; details: 30 µM; note: in the data most compounds retested in dose-response had high values
# T4 sequence (whole entry): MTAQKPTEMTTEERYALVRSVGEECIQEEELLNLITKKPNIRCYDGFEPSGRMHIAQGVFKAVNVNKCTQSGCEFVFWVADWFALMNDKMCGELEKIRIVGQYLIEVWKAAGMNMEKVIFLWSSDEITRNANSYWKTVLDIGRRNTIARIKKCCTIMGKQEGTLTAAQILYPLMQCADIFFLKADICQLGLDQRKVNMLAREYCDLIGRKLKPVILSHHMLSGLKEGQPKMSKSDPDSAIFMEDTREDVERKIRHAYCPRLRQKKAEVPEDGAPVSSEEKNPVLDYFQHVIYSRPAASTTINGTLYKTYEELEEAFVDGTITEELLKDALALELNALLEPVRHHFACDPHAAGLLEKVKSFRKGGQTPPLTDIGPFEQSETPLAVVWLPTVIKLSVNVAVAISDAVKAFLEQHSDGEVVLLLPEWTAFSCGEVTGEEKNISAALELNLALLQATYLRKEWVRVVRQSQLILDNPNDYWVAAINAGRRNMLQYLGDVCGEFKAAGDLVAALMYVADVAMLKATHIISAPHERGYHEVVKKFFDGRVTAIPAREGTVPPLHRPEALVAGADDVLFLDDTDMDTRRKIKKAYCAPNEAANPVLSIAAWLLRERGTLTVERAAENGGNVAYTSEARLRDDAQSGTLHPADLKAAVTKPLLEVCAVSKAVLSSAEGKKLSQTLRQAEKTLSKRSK
# [8] = biological target: T4, Tyrosyl-tRNA synthetase, putative (Trypanosoma cruzi (strain CL Brener)); experiment: Trypanosoma cruzi tyrosyl tRNA synthetase (TcYRS) SOP; assay type: functional; details: 30 µM
# [9] = biological target: Chromo domain-containing protein 1 (Saccharomyces cerevisiae (strain ATCC 204508 / S288c) (Baker's yeast)) (UniProt P32657); experiment: ScCHD-1 Enzyme Inhibition Assay; assay type: functional; details: 30 µM; note: in the data most compounds retested in dose-response had high values
# Chain of Chromo domain-containing protein 1 (Saccharomyces cerevisiae (strain ATCC 204508 / S288c) (Baker's yeast)) (P32657 whole entry, the tested form may be a part): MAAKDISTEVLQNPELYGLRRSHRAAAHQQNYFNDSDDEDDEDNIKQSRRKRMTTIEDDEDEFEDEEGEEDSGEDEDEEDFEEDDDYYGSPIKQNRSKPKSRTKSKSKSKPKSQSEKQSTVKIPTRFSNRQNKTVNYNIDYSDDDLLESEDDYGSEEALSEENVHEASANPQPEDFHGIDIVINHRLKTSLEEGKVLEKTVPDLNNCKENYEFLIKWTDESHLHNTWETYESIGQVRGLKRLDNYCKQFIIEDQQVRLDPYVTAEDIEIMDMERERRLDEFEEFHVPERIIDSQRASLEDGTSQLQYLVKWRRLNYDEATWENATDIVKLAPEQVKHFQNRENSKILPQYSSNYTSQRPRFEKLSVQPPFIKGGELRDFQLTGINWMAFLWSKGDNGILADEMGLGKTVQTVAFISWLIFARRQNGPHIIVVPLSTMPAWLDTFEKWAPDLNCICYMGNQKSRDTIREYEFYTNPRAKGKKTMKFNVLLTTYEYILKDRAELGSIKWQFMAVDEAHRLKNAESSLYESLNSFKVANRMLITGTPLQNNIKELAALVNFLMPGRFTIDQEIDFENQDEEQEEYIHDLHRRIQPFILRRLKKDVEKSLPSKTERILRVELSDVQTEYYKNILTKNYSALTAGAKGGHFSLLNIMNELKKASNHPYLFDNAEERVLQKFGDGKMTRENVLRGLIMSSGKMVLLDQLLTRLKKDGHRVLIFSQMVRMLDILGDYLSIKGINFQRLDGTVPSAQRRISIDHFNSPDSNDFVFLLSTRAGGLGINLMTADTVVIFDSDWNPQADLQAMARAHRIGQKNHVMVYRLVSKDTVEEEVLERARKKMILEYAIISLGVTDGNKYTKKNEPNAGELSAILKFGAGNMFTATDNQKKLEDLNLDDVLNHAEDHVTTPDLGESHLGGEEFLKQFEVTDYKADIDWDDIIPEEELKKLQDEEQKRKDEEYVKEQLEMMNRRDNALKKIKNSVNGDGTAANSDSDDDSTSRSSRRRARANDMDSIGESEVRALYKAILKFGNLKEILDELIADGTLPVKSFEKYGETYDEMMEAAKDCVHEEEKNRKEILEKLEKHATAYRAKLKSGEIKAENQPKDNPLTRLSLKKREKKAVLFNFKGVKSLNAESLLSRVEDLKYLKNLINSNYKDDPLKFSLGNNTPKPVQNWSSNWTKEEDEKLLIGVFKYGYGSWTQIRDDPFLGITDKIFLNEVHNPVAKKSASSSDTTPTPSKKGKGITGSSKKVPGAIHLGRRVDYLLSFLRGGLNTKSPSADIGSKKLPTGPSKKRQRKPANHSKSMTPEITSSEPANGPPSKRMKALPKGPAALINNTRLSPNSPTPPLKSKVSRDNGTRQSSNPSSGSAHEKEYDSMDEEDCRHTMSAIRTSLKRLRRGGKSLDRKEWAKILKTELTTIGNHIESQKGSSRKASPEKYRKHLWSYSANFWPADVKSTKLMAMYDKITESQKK
# Chain of Sialic acid-binding Ig-like lectin 9 (Homo sapiens) (Q9Y336 whole entry): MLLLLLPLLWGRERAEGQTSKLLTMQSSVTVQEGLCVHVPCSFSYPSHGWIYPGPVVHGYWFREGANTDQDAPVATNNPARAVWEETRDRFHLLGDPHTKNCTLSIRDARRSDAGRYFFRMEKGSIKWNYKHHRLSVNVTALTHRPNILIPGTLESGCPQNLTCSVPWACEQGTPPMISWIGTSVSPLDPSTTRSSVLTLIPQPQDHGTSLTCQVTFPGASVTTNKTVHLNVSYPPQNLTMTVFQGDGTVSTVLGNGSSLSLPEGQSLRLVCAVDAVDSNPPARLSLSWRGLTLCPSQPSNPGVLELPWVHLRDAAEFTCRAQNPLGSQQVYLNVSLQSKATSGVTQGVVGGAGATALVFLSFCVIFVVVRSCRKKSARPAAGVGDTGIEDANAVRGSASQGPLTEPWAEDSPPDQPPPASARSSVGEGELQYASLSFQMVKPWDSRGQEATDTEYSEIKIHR
# Chain of Protein translocase subunit SecA (Escherichia coli (strain K12)) (P10408 whole entry): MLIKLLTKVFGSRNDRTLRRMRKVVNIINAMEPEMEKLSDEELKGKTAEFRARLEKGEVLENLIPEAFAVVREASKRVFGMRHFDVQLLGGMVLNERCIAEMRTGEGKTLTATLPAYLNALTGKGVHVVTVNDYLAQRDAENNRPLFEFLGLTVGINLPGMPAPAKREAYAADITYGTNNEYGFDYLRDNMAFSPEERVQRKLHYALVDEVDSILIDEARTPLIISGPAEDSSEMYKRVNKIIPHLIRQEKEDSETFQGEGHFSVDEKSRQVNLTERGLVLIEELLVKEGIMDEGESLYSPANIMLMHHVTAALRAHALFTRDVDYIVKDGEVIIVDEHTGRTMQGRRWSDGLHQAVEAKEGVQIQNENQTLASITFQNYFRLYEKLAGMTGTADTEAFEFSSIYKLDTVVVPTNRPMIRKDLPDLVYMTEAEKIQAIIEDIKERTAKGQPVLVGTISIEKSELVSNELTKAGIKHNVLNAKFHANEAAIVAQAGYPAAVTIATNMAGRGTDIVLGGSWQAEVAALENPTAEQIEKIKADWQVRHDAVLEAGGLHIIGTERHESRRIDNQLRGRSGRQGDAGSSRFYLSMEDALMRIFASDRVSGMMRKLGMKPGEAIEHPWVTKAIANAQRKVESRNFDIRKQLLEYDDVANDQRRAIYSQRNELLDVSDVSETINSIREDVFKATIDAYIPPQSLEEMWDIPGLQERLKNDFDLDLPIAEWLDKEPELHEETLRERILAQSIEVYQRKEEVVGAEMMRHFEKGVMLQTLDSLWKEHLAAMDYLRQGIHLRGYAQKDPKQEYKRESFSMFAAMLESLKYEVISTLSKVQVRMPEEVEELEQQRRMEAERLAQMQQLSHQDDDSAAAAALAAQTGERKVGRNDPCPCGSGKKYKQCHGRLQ
Structure (SMILES),Percent Effect [1] [%],Percent Effect [2] [%],Percent Effect [3] [%],Percent Effect [4] [%],Percent Effect (Trypanosoma cruzi) [%],Percent Effect [5] [%],Percent Effect [6] [%],Percent Effect (Homo sapiens) [%],Percent Effect [7] [%],Percent Effect [8] [%],Percent Effect [9] [%]
Cc1nn(C(C)C)c(C)c1NC(=O)c1ccccc1,-2.77,2.74,-0.803,6.74,4.17,-2.4,14.5,-0.0619,7.29,-3.7,-1.66
Cc1ccc(Cn2ccc(NS(C)(=O)=O)n2)cc1,-6.83,5.2,-4.69,-0.383,-2.46,-5.52,9.32,-2.78,3.23,13.6,1.11
CC1COCCN1Cc1nc(-c2cccc(Br)c2)no1 (configuration not stated),-3.43,13.5,7.49,1.61,-8.4,2,17.7,24.7,0.493,1.24,-8.7
Cc1cc(C)n(CC2CCCN2C(=O)c2ccc3[nH]nnc3c2)n1 (configuration not stated),-4.12,5.48,5.75,0.134,-2.35,5.46,14.4,4.89,1.07,10,-3.11
Cc1cc(=O)[nH]c(SCC(=O)N(C)CC2Cc3ccccc3CN2C)n1 (configuration not stated),-6.85,5.41,-2.17,-6.16,-0.489,-0.744,5.75,-12.2,6.45,8.64,-4.63
Cc1nn(C)c(C)c1CNCc1ccnc(N2CCOCC2)c1,-6.06,1.27,2.39,-0.497,2.56,-0.645,-1.03,24,-1.04,-2.53,-31.5
COc1ccc(CN2CCc3nc(C4CCCCN4C)ncc3C2)cc1 (configuration not stated),-0.233,-8,-0.187,-0.354,3.54,-2.1,28.3,11.8,21.3,26.9,-1.3
CN(C)C(=O)N1C[C@@H]2CC[C@H](C1)N(C(=O)CCCn1cncn1)C2,-2.38,2.7,0.473,0.611,1.74,1.43,19,-5.66,8.99,21.9,-3.6
COc1c(C2CCCN2C(=O)c2cc(Cl)c[nH]2)c(C)nn1C (configuration not stated),-5.79,5.41,4.66,-0.555,-0.781,2.08,4.31,-1.4,9.9,-3.66,-3.93
CSc1nccn1-c1cccc(C(=O)NCc2nnc(C)n2C)c1,-3.63,13.2,-0.262,12.6,4.01,1.08,3.98,15.6,6.4,23.5,-2.71
Cc1cc(C2CCCN2CCCc2nc3ccccc3o2)on1 (configuration not stated),0.895,5.41,-3.23,0.643,-3.87,21.6,1.62,2.07,4.43,6.17,-3.04
CCc1nccn1C1CCCN(C(=O)Cc2n[nH]c3ccccc23)C1 (configuration not stated),-3.99,3.8,8.48,8.66,-4.62,3.66,-0.858,1.26,2.08,15.2,-2.38
CCc1nc(CN2CCCC(NCc3nc4cccnc4[nH]3)C2)no1 (configuration not stated),-0.119,20.2,-9.6,-10.5,2.36,0,5.98,11.5,10.3,16.5,-8.46
Cn1nccc1C1CCN(CC(O)c2cccc(F)c2)CC1 (configuration not stated),-3.15,5.06,0.204,2.12,6.89,-1.14,4.18,15.3,-0.493,-8.86,-4.6
N#Cc1cn(C2CC2)c(=O)n(CC(O)c2ccccc2F)c1=O (configuration not stated),-3.42,21.1,-2.46,7.51,6.58,-1.15,10.7,0.878,6.37,19.5,-13.4
COc1ccccc1CN1CC[C@H]2C[C@@H](C(=O)N3CCCC3)O[C@H]2C1,2.23,13,4.84,-5.31,-7.99,4.52,8.88,6,6.35,14.1,-7.87
CN(Cc1cccnc1)CC1CCCN1c1cccnn1 (configuration not stated),4.47,18.2,-2.81,-14.9,-5.58,0.21,13.7,27.4,7.62,18.8,-18.6
